Bioassay records deposited in PubChem by National Center for Advancing Translational Sciences (NCATS).
The sample as a whole holds a higher share of hits than the screen did.
L3MBTL1 inh: L3MBTL1 (human) inhibition; Q9Y468; AlphaScreen L3MBTL1–H3K9me1 peptide binding; Potency, µM (doses to about 57.1 µM), for the others: top-dose activity, negative = inhibition, actives largely listed as inhibitors; 230,000 tested, 0.66% active; AID 485360; further: nearly all actives have a fitted effect of over 60% in size
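First, the protein-peptide complex forms for 30 min at room temperature (L3MBTL1 50 nM, biotinylated H3K9me1 peptide 75 nM). Next, compounds are pin-transferred and incubated 30 min. Finally, AlphaScreen beads are added and read after 30 min.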
KDM4E inh: blocks human JMJD2E demethylase activity | B2RXH2 | JMJD2E catalytic domain, FDH-coupled NADH fluorescence (FDH is formaldehyde dehydrogenase) | Potency, µM (top dose mostly 57.1 µM), for inactives: top-dose activity change, negative = inhibition, actives largely listed as inhibitors | 230,000 tested, 1.6% active | AID 2147; active means well fitted inhibition curve with a large enough effect, not every such curve was filed as active; inconclusive means small, poorly fitted or top-dose-only effect, or another doubt; inactive means no such curve, though single readings can be large or run the other way;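 further: 0% = wells with enzyme and -100% = buffer wells without enzyme; nearly all actives have a fitted effect of over 50% in size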
Target sequence (B2RXH2 1-337 limits assumed): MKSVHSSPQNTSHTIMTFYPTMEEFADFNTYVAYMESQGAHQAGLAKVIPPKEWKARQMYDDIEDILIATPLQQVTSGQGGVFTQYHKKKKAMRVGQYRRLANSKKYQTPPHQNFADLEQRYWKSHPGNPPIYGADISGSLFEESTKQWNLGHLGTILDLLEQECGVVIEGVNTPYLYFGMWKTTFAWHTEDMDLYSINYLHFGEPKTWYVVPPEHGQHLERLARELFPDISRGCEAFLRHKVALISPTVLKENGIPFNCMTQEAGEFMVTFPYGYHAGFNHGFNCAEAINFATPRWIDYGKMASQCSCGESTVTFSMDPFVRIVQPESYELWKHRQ
BLM inh: blocks DNA unwinding by human BLM helicase; P54132; recombinant BLM DNA unwinding, fluorescence dequenching; Potency, µM (series often up to 56.1 µM), without a hit: at the top dose activity change, negative = inhibition, actives largely listed as inhibitors; 350,000 tested, 0.2% active; AID 2528;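 further: plate controls were vehicle for no effect and no enzyme for full effect; nearly all actives have a fitted effect of over 35% in size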
APE1 inh: APE1 (human) endonuclease inhibition | P27695 | AID 2517 | 350,000 tested, 0.35% active | Potency, µM (titrated, usually from 65.8 µM), inactives show top-dose activity change, negative = inhibition, actives largely listed as inhibitors | recombinant APE1, TAMRA/BHQ-2 abasic DNA cleavage fluorescence;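 further: plate controls were vehicle for no effect and reference inhibitor for full effect; nearly all actives have a fitted effect of over 55% in size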
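Endonuclease cleavage of a quenched abasic-site DNA duplex (50 nM) by APE1 (0.75 nM) was tracked by TAMRA dequenching. Compounds were preincubated with enzyme 15 min at room temperature; data normalized to buffer-only and DMSO wells plus NSC13755 control.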
RGS12 GoLoco inh: inhibitors of human Gai1-RGS12 GoLoco interaction (red fluorophore); P63096; Gai1:RGS12 GoLoco peptide FP, rhodamine, 10 min; Potency, µM (top dose mostly 61.6 µM), inactives show top-dose activity, negative = inhibition, actives largely listed as inhibitors; 230,000 tested, 0.44% active; AID 880; active means well fitted inhibition curve with a large enough effect, not every such curve was filed as active; inactive means no such curve, though single readings can be large or run the other way; further: nearly all actives have a fitted effect of over 30% in size
Target sequence (P63096 whole entry, looked up): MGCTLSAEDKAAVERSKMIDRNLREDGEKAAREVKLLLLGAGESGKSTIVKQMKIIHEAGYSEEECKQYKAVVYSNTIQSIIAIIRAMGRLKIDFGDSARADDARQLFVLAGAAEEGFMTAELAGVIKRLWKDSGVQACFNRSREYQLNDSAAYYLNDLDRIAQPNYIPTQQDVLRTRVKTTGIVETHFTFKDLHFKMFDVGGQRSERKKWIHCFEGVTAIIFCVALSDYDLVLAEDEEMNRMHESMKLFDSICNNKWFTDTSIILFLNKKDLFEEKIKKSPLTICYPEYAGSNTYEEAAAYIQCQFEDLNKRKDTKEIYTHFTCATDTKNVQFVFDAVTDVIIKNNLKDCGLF
RECQ1 inh-1: inhibitors of human RECQ1 DNA helicase; P46063; RECQ1 DNA unwinding, red fluorescence kinetic read; Potency, µM (highest dose often 57.3 µM), without a hit: top-dose activity, negative = inhibition, hits mostly inhibitors; 240,000 tested, 0.54% active;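 further: plate controls were vehicle for no effect and no enzyme for full effect; nearly all actives have a fitted effect of over 30% in size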
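RECQ1T1 50 nM; forked duplex (20 bp + 30-nt ss tails) 200 nM, ATP 2 mM final; pH 8.0, 2 mM MgCl2, 2.5 ug/ml poly(dI-dC); 15 min compound preincubation; discontinuous kinetic read over 2 h at RT.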
RECQ1 conf: confirmation of human RECQ1 helicase inhibitors | shares compounds with RECQ1 inh-1 | RECQ1 helicase DNA unwinding, fluorescence | Potency, µM (doses to about 229 µM), without a hit: top-dose activity change, negative = inhibition, actives largely listed as inhibitors | 610 tested, 28% active | AID 2708; further: nearly all actives have a fitted effect of over 45% in size
ADP FP counter: counter-screen for RECQ1 inhibitors: ADP displacement. shares compounds with RECQ1 inh-1. ADP fluorescence polarization displacement counterscreen. Potency, µM (series often up to 228 µM), for the others: at the highest dose activity change, negative = inhibition, most hits filed as inhibitors. 530 tested, 27% active; further: nearly all actives have a fitted effect of over 45% in size
RECQ1 inh-2: confirmation of human RECQ1 helicase inhibitors; shares compounds with RECQ1 inh-1; 1,100 tested, 15% active; Potency, µM (titrated, usually from 119 µM), without a hit: at the top dose activity, negative = inhibition, hits mostly inhibitors; recombinant RECQ1 DNA unwinding, red fluorescence; further: nearly all actives have a fitted effect of over 50% in size
Numbers without * were called inactive; i = inactive; ? = inconclusive; . = no result shown; [ ] = another dose, or the depositor's remark. Unless noted, the call rests on the fitted dose curve; in most records, active means well fitted curve in the direction sought with a large enough effect; inconclusive means small, poorly fitted or top-dose-only effect, or another doubt; inactive means no such curve, though single readings can be large; an effect the other way counts as inactive or inconclusive. Unless noted, on the % scale 0 is the no-effect control and ±100 the full control effect; potency means the concentration at half of the fitted maximal effect.

SMILES	L3MBTL1 inh	KDM4E inh	BLM inh	APE1 inh	RGS12 GoLoco inh	RECQ1 inh-1	RECQ1 inh-2	others
COC(=O)c1c(-c2cccs2)csc1NC(=O)c1ccc(C(C)C)cc1	.	.	-9%	.	.	.	.
CCOc1ccc(C(=O)c2ccncc2)cc1	.	2%	-1%	4%	3%	0%	.
Cc1ccc(NC(=O)Cn2cc(C(=O)c3ccco3)c3ccccc32)cc1C	.	.	-6%	.	.	.	.
O=C(O)C1Cc2ccccc2CN1C(=O)CSc1nnc2ccccn12 (stereo not drawn)	.	?	0%	-2%	5%	-12%	.	RECQ1 conf=12%;ADP FP counter=?
O=C(O)CSc1nnc(Cn2nnc3ccccc32)n1CCc1ccccc1	10%	0%	-2%	10%	0%	0%	.	RECQ1 conf=8%;ADP FP counter=8%
O=C1CC(c2ccco2)CC(O)=C1C=Nc1cc(Cl)ccc1O (stereo not drawn)	35µM*	28µM*	-23%	7.1µM*	14%	22µM*	?
COCCn1c(C)cc(C(=O)COC(=O)c2ccc(NC(=O)CC#N)cc2)c1C	.	-19%	-16%	8%	44%	32µM*	-11%
COCc1[nH]nc2c1C(c1ccc(OC)c(OC)c1)C(C#N)=C(N)O2 (stereo not drawn)	-7%	-3%	-2%	11%	4%	i	.
C/C(CCc1ccc2c(c1)OCO2)=N\NC(=O)c1ccccc1	1%	20%	2%	-2%	-1%	i	.
COc1ccc(C(=O)Cn2c3ccccc3n3nc(CCC(=O)O)c(=O)nc23)cc1OC	.	?	0%	-2%	8%	-8%	.	RECQ1 conf=21%;ADP FP counter=?
Cc1ccc(-n2ncc(C(=O)NCc3ccco3)c2C2CCN(C(=O)OC(C)(C)C)CC2)c(C)c1	.	.	-5%	.	.	.	.
CCN(CC)S(=O)(=O)c1ccc(N/N=C/c2cccnc2)nc1	.	-12%	-2%	5%	7%	-13%	.
NS(=O)(=O)c1ccc(CCNC(=O)CSc2nc3ccsc3c(=O)n2CCCCCC(=O)O)cc1	.	-7%	-8%	13%	2%	-1%	.	RECQ1 conf=14%;ADP FP counter=-8%
O=c1c2c3c(sc2nnn1Cc1ccc(F)cc1)CCCC3	.	.	0%	.	.	.	.
COc1ccc(Nc2ccnc3ccccc23)cc1	10%	1%	0%	1%	12%	i	.
CCCCOC(=O)c1ccc(NC2=NS(=O)(=O)c3ccccc32)cc1	.	.	-8%	.	.	.	.
O=C(Cc1cccs1)Nc1ccc(S(=O)(=O)Nc2ncccn2)cc1	?	-4%	-19%	?	78%	?	?
COc1ccc(CNC(=O)c2cnc(N3CCCC3)nc2C)c(OC)c1	.	.	1%	.	.	.	.
COCCCNC(=O)c1ccc2c3c(onc13)-c1ccccc1C2=O	-25%	?	-7%	?	20µM*	13µM*	50µM*
CC1(C)c2ccccc2N2CCC(=O)NC21/C=C/c1ccco1 (stereo not drawn)	-1%	?	-7%	-3%	15%	?	-4%
CN1CCc2cc(Cl)c(O)cc2[C@@H](c2ccccc2)C1	.	6%	-6%	15%	5%	-1%	.
CCOC(=O)C1=C(C)N(C)C(=S)N(C)C1c1ccc(OC)cc1 (stereo not drawn)	.	-1%	1%	-2%	-4%	-1%	.
COCCCNC(=O)c1ccc(Cn2c(SCc3ccc(F)cc3)nc3cccnc32)cc1	.	.	2%	.	.	.	.
CN(C)C(=O)c1ccc(-c2ccc3ncnc(N4CCC(C(=O)O)CC4)c3c2)cc1	.	.	2%	0%	1%	-2%	.
Cc1cccc(N2CCN(C(=O)c3ccccc3NC(=O)C3CC=CCC3C(=O)O)CC2)c1 (stereo not drawn)	.	0%	-1%	-4%	3%	i	.	RECQ1 conf=12%;ADP FP counter=-6%
SMILES	L3MBTL1 inh	KDM4E inh	BLM inh	APE1 inh	RGS12 GoLoco inh	RECQ1 inh-1	RECQ1 inh-2	others
Cc1cc(N2CCN(c3nc(-c4ccccc4)cs3)CC2)c2ccccc2n1	-4%	?	-11%	19%	4%	8.9µM*	-7%	RECQ1 conf=0%[114 µM];ADP FP counter=-2%[91.9 µM]
Cc1noc(C)c1COc1ccc(C(=O)Nc2ccccc2)cc1	.	5%	-2%	-6%	0%	-13%	.	RECQ1 conf=2%;ADP FP counter=?
Cc1ccc(/C=N/n2c(-c3ccccn3)n[nH]c2=S)o1	?	-8%	-1%	3%	1%	-9%	.
COC(=O)CCCCC1SCC2NC(=O)NC21O (stereo not drawn)	.	2%	-3%	6%	8%	-3%	.
CCOC(=O)c1ccc(N2C(=O)c3n[nH]c(-c4ccco4)c3C2c2ccc([N+](=O)[O-])cc2)cc1 (stereo not drawn)	-31%	-11%	-10%	-10%	10%	?	-19%
O=C1/C(=C/c2ccco2)Cc2ccccc21	-12%	?	5%	-9%	14%	-3%	.
CN1/C(=C\C(=O)COC(=O)Cn2nnc(-c3ccccc3)n2)C(C)(C)c2ccccc21	-1%	?	-15%	-10%	186%	?	45µM*
O=C(O)CCC(=O)N1CCc2cc(S(=O)(=O)NCc3cccs3)ccc21	0%	-2%	-2%	-7%	4%	-2%	.	RECQ1 conf=7%;ADP FP counter=-1%
O=[N+]([O-])c1cc(Cl)ccc1Nc1nc(Nc2ccc(Cl)cc2[N+](=O)[O-])nc(N2CCOCC2)n1	.	.	.	.	.	.	.	RECQ1 conf=-8%[69.1 µM]
Cc1ccc(-c2nn(CCC(=O)O)cc2CCC(=O)O)cc1	.	0%	0%	3%	9%	i	.	RECQ1 conf=14%;ADP FP counter=?
COc1cccc(-n2c(SCC(=O)Nc3cc(C)ccc3C)nc3c(oc4ccccc43)c2=O)c1	.	.	-5%	.	.	.	.
CC(=O)N1CCC(N(Cc2ccco2)C(=O)Nc2ccc(Br)cc2F)CC1	.	.	-1%	.	.	.	.
O=c1c2ccccc2nc(N/N=C/c2ccc(O)cc2)n1O	-2%	?	-4%	8%	-4%	-8%	.
Cc1c(C)n(C(=O)CSc2nc3ccccc3[nH]2)c2ccccc12	.	-10%	-11%	14µM*	10%	8.9µM*	35µM*	RECQ1 conf=50µM*;ADP FP counter=3%[91.9 µM]
Cc1cc(/C=C(/C#N)c2nc3ccccc3[nH]2)c(C)n1-c1ccccc1C(=O)O	.	-6%	11%	?	68%	-3%	.
